Assay results as given in PubChem BioAssay (NCATS).
Where “and” joins values, the source holds several entries; their conditions need not be identical. Equal values may be shown once. Records with an inconclusive call do not appear. A call without a number means that no potency is given here. Calls of active or inactive are those of the source. The call rests on the fitted dose curve; in most records, active means well fitted cell-killing curve with a large enough effect; inconclusive means small, poorly fitted or top-dose-only effect, or effect the other way; inactive means no such curve, though single readings can be large or run the other way.

Test: qHTS of pediatric cancer cell lines to identify multiple opportunities for drug repurposing: Confirmatory screen for LAN-5 cells (AID 1347113); further: nearly all actives have a fitted effect of over 65% in size
Settings: LAN-5 neuroblastoma cell viability; series mostly up to 45.9 µM
Source text: Drug repurposing or repositioning has been offered as a strategy for drug development in oncology programs. This approach has special potential for childhood cancers and other rare or orphan diseases, where the expected return on new drug development has been a disincentive to pharmaceuticals.
In this project we exploit the poly-pharmacology of drugs to discover new indications via phenotypic screening of a panel of 19 well-characterized cell lines derived from solid tumors seen in children and adolescents. The goal is to identify approved drugs with previously unrecognized anticancer properties that has the potential to reveal new mechanisms and biological processes involved in carcinogenesis or drug resistance. We employed a titration-based paradigm (quantitative high-throughput screening or qHTS), where all compounds were tested at multiple concentrations for their effect on cell viability. Concentration-response curves (CRCs) were derived directly from the primary screen, and both potency and efficacy values were used to identify compounds with robust bioactivity profiles. We screened the NIH Chemical Genomics Center (NCGC) Pharmaceutical Collection (NPC) and Mechanism Interrogation Plate (MIPE) small molecule collections of approved and investigational compounds against these cell lines; and measured metabolically active cells after 48 hours of compound treatment as a proxy for cell viability.
Assay Submitter: Nathalia J. Martinez, National Center for Advancing Translational Sciences, National Institutes of Health, Rockville, MD, USA; email: natalia.martinez@nih.gov
[1] Shen, M et al. Quantitative high-throughput phenotypic screening of pediatric cancer cell lines identifies multiple opportunities for drug repurposing. Oncotarget 2017 Dec 19;9(4):4758-4772. PMID 29435139.
The cells were obtained from University of North Carolina (UNC), Pediatric Preclinical Testing Program (PPT), and Coriell Institute (CI).
qHTS cell viability assay:
Cells were assayed in growth media at a density of 500-1,000 cells/well. Five microliters of cells were dispensed into 1,536-well, white, solid-bottom, TC-treated plates (Greiner Bio One) using a multidrop dispenser and incubated at 37 degrees C, 5% CO2, under a humidified atmosphere for 5 hours. Twenty-three nanoliters of compounds and controls (neutral control DMSO or positive control bortezomib at final concentration of 2.3 µM) were subsequently transferred by Kalypsys pintool. For primary screens, the MIPE collection was tested at 11-point dilutions (final concentrations range from 0.78 nM to 46 µM) and the NPC collection at 8-point dilutions (final concentrations range from 0.59 nM to 46 µM). Compounds tested in follow-up screens were assayed at 11-point dilutions. Cells were incubated for 48 hours, followed by addition of 3 µL of CellTiter-Glo (Promega). After a 15 min incubation at room temperature, samples were analyzed for luminescence intensity using a ViewLux High-throughput CCD imager equipped with clear filters.
Potency means the concentration at half of the fitted maximal effect.

Row | Structure (SMILES) | Potency
1 | Cc1cc(C2CCCCC2)n(O)c(=O)c1 | 5.85 µM (active)
2 | CCN(CC)C(=S)SSC(=S)N(CC)CC | 0.147 µM (active)
3 | C=C(c1ccc(C(=O)O)cc1)c1cc2c(cc1C)C(C)(C)CCC2(C)C | inactive
4 | CC(S)C(=O)NCC(=O)O (stereo unspecified) | inactive
5 | CCCCc1ccc2nc(NC(=O)OC)[nH]c2c1 | 8.27 µM (active)
6 | Nc1ccn([C@@H]2O[C@H](CO)[C@@H](O)C2O)c(=O)n1 (stereo partly specified) | inactive
7 | Nc1ncn([C@H]2C[C@H](O)[C@@H](CO)O2)c(=O)n1 | inactive
8 | O=C(CCc1ccc(O)cc1)c1c(O)cc(O)cc1O | inactive
9 | CC[C@]1(O)C[C@H]2CN(CCc3c([nH]c4ccccc34)[C@@](C(=O)OC)(c3cc4c(cc3OC)N(C=O)[C@H]3[C@@](O)(C(=O)OC)[C@H](OC(C)=O)[C@]5(CC)C=CCN6CC[C@]43[C@@H]65)C2)C1 | 58.5 nM (active) and 827 nM (active)
10 | Cc1ccc(Nc2nccc(N(C)c3ccc4c(C)n(C)nc4c3)n2)cc1S(N)(=O)=O | inactive
11 | CCOc1cc(CC(=O)N[C@@H](CC(C)C)c2ccccc2N2CCCCC2)ccc1C(=O)O | inactive
12 | O=C(NCC1CCCCN1)c1cc(OCC(F)(F)F)ccc1OCC(F)(F)F (stereo unspecified) | inactive
13 | CC1(C)C(=O)N(CCN2CCC(C(=O)c3ccc(F)cc3)CC2)c2ccccc21 | inactive
14 | O=C1c2c(O)cc(O)cc2OC(c2ccc(O)c(O)c2)C1O (stereo unspecified) | inactive
15 | Oc1ccc(-c2nc(-c3ccc(F)cc3)c(-c3ccncc3)[nH]2)cc1 | 1.04 µM (active)
16 | c1cnc2cc3c(cc2n1)C1CNCC3C1 | inactive
17 | Clc1ccc(C(Cn2ccnc2)OCc2ccsc2Cl)c(Cl)c1 (stereo unspecified) | 20.8 µM (active)
18 | CN(C)c1ccc(O)c2c1C[C@H]1C[C@H]3[C@H](N(C)C)C(=O)C(C(N)=O)=C(O)[C@@]3(O)C(=O)C1=C2O | inactive
19 | C[C@]12CCC(=O)C=C1CC[C@@H]1[C@H]2[C@@H](O)C[C@@]2(C)[C@H]1CC[C@]2(O)C(=O)CO | inactive
20 | CN(C)c1ccc2nc3ccc(=[N+](C)C)cc-3sc2c1 | 3.69 µM (active)
21 | CC(C)C[C@H](NC(=O)[C@H](Cc1ccccc1)NC(=O)c1cnccn1)B(O)O | 0.0329 µM (active)
